HT1080 IDH1KD tx = qHTS for induction of synthetic lethality in tumor cells producing 2HG: qHTS for the HT-1080-IDH1KD cell line; HT-1080 IDH1 knockdown viability, ATP luminescence, 48 h; Potency, µM (series often up to 46.1 µM), inactives show at the top dose activity, negative = toxicity, most hits filed as cytotoxic; 2% of 360,000 active; AID 686971, 2013;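 note: potency is the fitted concentration of half-maximal effect; 0% = DMSO wells and -100% = cell-free medium wells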
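HT-1080-IDH1KD cells (IDH1 knocked down), 750/well in RPMI with 5% FBS, treated with compound 48 h at 37 degrees C. Viability by CellTiter-Glo luminescence, normalised to DMSO and no-cell wells; concentration-response curves classed.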
DT40 TDP1 CPT = qHTS for Inhibitors of human tyrosyl-DNA phosphodiesterase 1 (TDP1): qHTS in cells in presence of CPT; 12% of 420,000 active; AID 686979, 2013; chicken DT40 Tdp1-/-;hTDP1 cells + 20 nM CPT, ATP luminescence, 48 h; Potency, µM (doses to about 46.2 µM), inactives show at the top dose activity change, negative = growth inhibition, usual class: inhibitors; note: potency is the fitted concentration of half-maximal effect; nearly all actives have a fitted effect of over 55% in size
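Chicken DT40 Tdp1-/- cells complemented with human TDP1, 400 cells/well, exposed to compounds plus 20 nM camptothecin for at least 48 h at 37 C; viability read as ATP content by CellTiter-Glo luminescence.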
IL1B secr inh = qHTS for Inhibitors of Inflammasome Signaling: IL-1-beta AlphaLISA Primary Screen; activity change, % at 57.5 µM; THP-1 LPS/ATP IL-1B secretion, AlphaLISA, 16 h; active compounds read low; 4.7% of 360,000 active; AID 743279, 2014; in the data active = activity change below about -50%; inconclusive = mostly about -30% to -49%
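Secreted IL-1B measured by AlphaLISA bead assay after 16 h compound exposure of THP-1 cells; compounds (final up to 57.5 uM) added 1 h before LPS (250 ng/mL) and ATP (1.25 mM) stimulation; lower signal means less secretion.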
TDP1 cell noCPT = qHTS for Inhibitors of human tyrosyl-DNA phosphodiesterase 1 (TDP1): qHTS in cells in absence of CPT | 15% of 420,000 active | DT40 Tdp1-/- hTDP1 cells, no CPT, ATP luminescence, 48 h | Potency, µM (doses to about 46.2 µM), for the others: at the highest dose activity change, negative = growth inhibition, usual class: inhibitors; note: potency is the fitted concentration of half-maximal effect; nearly all actives have a fitted effect of over 55% in size
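Chicken DT40 Tdp1-/- cells complemented with human TDP1, screened without camptothecin (DMSO vehicle only), 400 cells/well. Compounds pin-transferred, cells incubated at 37 °C for at least 48 hr. Growth read as ATP-dependent luminescence (CellTiter-Glo, 30 min at RT).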
HT1080-NT tox = qHTS for induction of synthetic lethality in tumor cells producing 2HG: qHTS for the HT-1080-NT fibrosarcoma cell line. 1.6% of 360,000 active. HT-1080-NT fibrosarcoma viability, CellTiter-Glo ATP luminescence, 48 h. Potency, µM (doses to about 46.1 µM), for inactives: at the highest dose activity, negative = less viability, most hits filed as cytotoxic;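 note: NT is the 2HG producing partner of a matched IDH1 knockdown line; potency is the fitted concentration of half-maximal effect; 0% = DMSO-treated cells and -100% = media-only wells without cells; nearly all actives have a fitted effect of over 55% in size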
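Toxicity toward the 2HG-producing NT line was scored as %Activity, normalised to DMSO and no-cell wells, from CellTiter-Glo luminescence after 48 hours' treatment.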
An asterisk follows results filed as active; ? = inconclusive; . = not tested or not shown; [ ] = dose if it differs, or a comment. Shown are actives, neighbours in structure and some others; about 19% of the full set was active somewhere. Unless noted, calls come from the whole dose curve; as a rule, active = well fitted curve in the direction sought with a large enough effect; inconclusive = small, poorly fitted or top-dose-only effect, or another doubt; inactive = no such curve, though single readings can be large; an effect the other way counts as inactive or inconclusive. Unless noted, % is set by controls: 0 for no effect and ±100 for the full control effect.

SMILES	HT1080 IDH1KD tx	DT40 TDP1 CPT	IL1B secr inh	TDP1 cell noCPT	HT1080-NT tox
COc1cccc(NC(=O)CNC(=O)Cn2cnc3sc(C)c(C)c3c2=O)c1	-11.7%	-3.9%	0.3	3.9%	-1.0%
Cn1ccc2c(-c3ccc(C(=O)O)cc3)cc3c(c21)C1CCC3O1 (centres undefined)	18.0%	-3.9%	18.2	-14.4%	12.3%
C(=C\c1ccnc2ccccc12)/c1ccc2ccccc2n1	.	7.08µM*	.	7.94µM*	.
COC(=O)[C@H]1[C@H]2CC3c4[nH]c5ccccc5c4CCN3C[C@@H]2CC[C@@H]1O (some centres undefined)	.	10.9%	.	4.0%	.
Cc1ccnc(NC(=O)c2ccccc2NC(=O)c2ccccc2)c1	13.5%	-13.9%	3.3	-22.0%	-1.9%
O=C(/C=C/c1ccc(Cl)cc1Cl)n1cccn1	?	?	-61.1*	?	?
Cc1[nH][nH]c(=O)c1C(c1c(C)[nH][nH]c1=O)c1cn(Cc2ccccc2Cl)c2ccccc12	18.4µM*	5.8µM*	0.0	5.17µM*	?
Cc1cc(C(=O)NC(C)c2ccncc2)cs1 (centres undefined)	1.3%	5.7%	-9.1	2.5%	7.4%
CC(C)C[C@@H](CN1CCC[C@@H]1CN1C(=O)C(=O)NC[C@@H]1Cc1ccccc1)N1C[C@H](Cc2ccc(O)cc2)N(CCc2ccccc2)C(=O)C1=O	-4.0%	?	0.0	?	1.4%
CC(O)(Cc1ccccn1)Cc1ccccn1	11.3%	31.3%	9.9	6.5%	4.5%
COc1cc(C=O)c(-c2c(C=O)cc(OC)c3c2OCO3)c2c1OCO2	-15.5%	?	14.9	11.6µM*	-4.8%
CCCCn1c(=O)c2oc3ccccc3c2n(CC(=O)Nc2cccc(Cl)c2)c1=O	.	-28.6%	.	-18.5%	.
Cc1cc(C)c(NC(=O)C(=O)NCC(c2cccnc2)N2CCN(c3ccccc3F)CC2)c(C)c1 (centres undefined)	.	14.6µM*	.	14.6µM*	.
Cc1sc(NC(=O)CN2CCOCC2)nc1-c1ccc2c(c1)CCN2S(=O)(=O)c1ccccc1	?	20.6µM*	-1.8	9.2µM*	?
COc1cc(C(=O)Nc2ccccc2C(=O)NCc2cccnc2)cc(OC)c1OC	3.1%	0.5%	-57.9*	?	-10.6%
CCN1C(=O)CSc2ccc(C(=O)NC3CCCCC3)cc21	-21.2%	35.5µM*	12.0	20µM*	3.0%
COc1ccc(CCNC(=O)C2CCN(S(C)(=O)=O)CC2)cc1	12.8%	-15.5%	31.6	-21.5%	-2.3%
CC1CC(C)CN(S(=O)(=O)c2ccc(C(=O)OCC(=O)Nc3ccccc3)cc2)C1 (centres undefined)	5.9%	1.5%	7.1	-7.1%	4.7%
O=S(=O)(c1ccccc1)N1CCCC1c1cccs1 (centres undefined)	-11.1%	?	41.7	11.6µM*	0.3%
CCOC(=O)Cn1c(=N)n(CCOc2ccc(OC)cc2)c2ccccc21	9.7%	-13.8%	?	-10.3%	0.5%
COc1ccc(-c2cc(C)no2)cc1S(=O)(=O)Nc1cccc(CN2CCCC2)c1	-19.0%	1.3%	0.0	-0.3%	-41.6%
CCCC(=O)C1=C(c2ccc(C)cc2)N(C(=O)CCC)n2cnnc2S1	.	?	.	16.4µM*	.
CCOCCn1ccc2c(OCC(=O)Nc3cc(C)cc(C)c3)cccc2c1=O	.	-29.8%	.	?	.
CC(=O)NC(c1ccc(F)c(F)c1)c1nc(-c2cccc(C(F)(F)F)c2)cs1 (centres undefined)	-9.7%	?	?	?	-0.1%
CCCN(CCC)CCNC(=O)c1cc2c(-c3ccccc3F)nn(C)c2s1	?	?	-91.8*	?	-24.5%
